A number with no mark means an inactive call. Inconclusive results are not listed. Calls of active or inactive are those of the source. Calls follow the shape of the dose curve; as a rule, active = well fitted curve in the direction sought with a large enough effect; inconclusive = small, poorly fitted or top-dose-only effect, or another doubt; inactive = no such curve, though single readings can be large; an effect the other way counts as inactive or inconclusive.

The nature of experiment [1]: qHTS profiling for inhibitors of Plasmodium falciparum proliferation (AID 504749). Also: potency is read from the fitted curve at half-maximal effect.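 As to activity, negative = inhibition: 0% = DMSO vehicle and full inhibition = artemisinin control.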 As to all read-outs here: nearly all actives have a fitted effect of over 60% in size. As to conditions: P. falciparum in erythrocytes, SYBR Green DNA, 72 h; for activity, negative = inhibition: at 28.7 µM (top of the series). In outline:
(§1)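 Quantitative HTS: compounds pinned into medium, infected erythrocytes added (0.3% parasitemia, 2.5% hematocrit), 72 h culture at 37 C under 5% CO2. Saponin/Triton lysis with SYBR Green I, overnight RT, then fluorescence read.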

Experiment [2] deals with 3D7. Described as above. As to conditions: P. falciparum in erythrocytes, SYBR Green DNA, 72 h; series mostly up to 28.7 µM. The procedure, abridged:
as §1

Experiment [3] concerns 7G8. The experiment is described as above. As to conditions: P. falciparum in erythrocytes, SYBR Green DNA, 72 h; series mostly up to 28.7 µM. The procedure, abridged:
as §1

Experiment [4] deals with AA1029. Described as above. The settings on record: P. falciparum in erythrocytes, SYBR Green DNA, 72 h; series mostly up to 28.7 µM. The procedure, abridged:
as §1

For experiment [5], the system named is AS120. The description is as above. As to conditions: P. falciparum in erythrocytes, SYBR Green DNA, 72 h; series mostly up to 28.7 µM. In outline: as §1
Experiment [6] relates to ATS189. The description is as above. As to conditions: P. falciparum in erythrocytes, SYBR Green DNA, 72 h; series mostly up to 28.7 µM. The procedure, abridged: as §1
The target in experiment [7] is Cytochrome P450 2D6 (Homo sapiens) (UniProt P10635). Description: qHTS for inhibitors of CYP2D6 against the NCATS DSHEA and TCM libraries (AID 1919972). Also: potency is read from the fitted curve at half-maximal effect. As to conditions: CYP2D6 enzymatic inhibition, luminescence qHTS. The procedure, abridged:
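CYP2D6 enzyme with pro-luciferin substrate in manufacturer buffer (typically 100 mM KPO4), preincubated 15 min RT with substances (most at 19.5 nM upward); NADPH regeneration system (1x) started 30–45 min RT reaction; P450-Glo luminescence read after 30 min; quinidine as intraplate control.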

Experiment [8] addresses Cytochrome P450 2C19 (Homo sapiens) (UniProt P33261). As to the kind of experiment: qHTS for inhibitors of CYP2C19 against the NCATS DSHEA and TCM libraries (AID 1919974).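 Also: luminescence from luciferin released by CYP2C19 oxidation of a pro-luciferin substrate; potency is read from the fitted curve at half-maximal effect.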 The settings on record: CYP2C19 enzyme inhibition, luminescence qHTS. The procedure, abridged:
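Each CYP isoform and its pro-luciferin substrate, at isoform-specific final concentrations, were preincubated 15 min at RT with substances. NADPH regeneration solution (1x) started a 30-45 min reaction, and P450-Glo luminescence was read.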

Experiment [9] in a line: KB-3-1 P-gp reporter qHTS against the NCATS DSHEA and TCM libraries (AID 1919975). Also: 0% is about no effect. The procedure, abridged:
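Parental KB-3-1 human cervical adenocarcinoma cells (500 cells/well, DMEM + 10% FBS) were treated with substances for ~72 h at 37C; viability was read by CellTiter-Glo luminescence.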

Experiment [10] deals with Cytochrome P450 1A2 (Homo sapiens) (UniProt P05177). Description: qHTS for inhibitors of CYPIA2 against the NCATS DSHEA and TCM libraries (AID 1919976). Also: potency is read from the fitted curve at half-maximal effect. The settings on record: recombinant CYP1A2 enzyme activity, luminescence. In outline: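 Reaction started with 1x NADPH regeneration solution and run 30-45 min, room temperature, protected from light, after compounds sat 15 min with CYP1A2 and pro-luciferin substrate. P450-Glo detection gave luminescence; furafylline served as control.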
Cytochrome P450 1A2 (Homo sapiens), sequence (P05177 whole entry, looked up): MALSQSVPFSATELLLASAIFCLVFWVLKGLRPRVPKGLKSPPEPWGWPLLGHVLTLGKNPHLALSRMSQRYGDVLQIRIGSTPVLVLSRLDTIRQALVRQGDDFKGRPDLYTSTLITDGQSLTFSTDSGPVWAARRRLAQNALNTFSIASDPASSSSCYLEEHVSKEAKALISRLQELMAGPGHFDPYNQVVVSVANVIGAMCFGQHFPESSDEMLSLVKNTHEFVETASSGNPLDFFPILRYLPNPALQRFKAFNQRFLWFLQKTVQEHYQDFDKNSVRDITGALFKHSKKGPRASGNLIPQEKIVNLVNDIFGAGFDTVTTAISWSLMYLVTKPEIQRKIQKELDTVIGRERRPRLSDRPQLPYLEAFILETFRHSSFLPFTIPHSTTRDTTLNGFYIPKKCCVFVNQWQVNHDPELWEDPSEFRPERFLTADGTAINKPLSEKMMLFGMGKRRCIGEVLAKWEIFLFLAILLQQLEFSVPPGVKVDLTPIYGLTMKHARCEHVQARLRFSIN

A short description of experiment [11]: KB-8-5-11 P-gp reporter qHTS against the NCATS DSHEA and TCM libraries (AID 1919977). Also: 0% is about no effect. In outline: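 P-gp-overexpressing KB-8-5-11 cells (500/well) were plated in colchicine-free DMEM with 10% FBS, attached ~4 h, then exposed to substance titrations for ~72 h at 37C. Viability was read by CellTiter-Glo luminescence.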
The nature of experiment [12]: qHTS Counterscreen for compound interference against the NCATS DSHEA and TCM libraries (AID 1919978). Also: % of control where 0% means no effect. As to conditions: firefly luciferase detection reagent interference, luminescence. The procedure, abridged: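 D-luciferin (1 uM final) or 100 mM potassium phosphate buffer alone was preincubated 15 min at RT with compounds (19.5 nM to 39.8 uM final). Luciferin detection reagent was then added and luminescence read after 30 min at RT.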

Experiment [13] in a line: Dual reporter qHTS for agonist of Pregnane X Receptor (hPXR) against the NCATS DSHEA and TCM libraries: Fluorescence readout (AID 1920058). Also: 0% is about no effect. The procedure, abridged:
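Viability readout (CellTiter-Fluor, 405/540 nm, 1 h) from agonist-mode PXR dual reporter in hPXR-Luc HepG2 cells. Substances ~24 h, 37 °C, 5% CO2; rifampicin reference, tetraoctyl ammonium bromide cytotoxic control.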

Experiment [14] has as its target Nuclear receptor subfamily 1 group I member 2 (Homo sapiens) (UniProt O75469). Description: Dual reporter qHTS for antagonist of Pregnane X Receptor (hPXR) against the NCATS DSHEA and TCM libraries: Luminescence Readout (AID 1920060).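 Also: HepG2 cells carrying hPXR luciferase reporter stimulated with rifampicin at 2 µM; 0% is about no effect.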 In outline: (§2)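 In antagonist mode, 2 uM rifampicin was added to hPXR-Luc HepG2 cells alongside test substances, incubated 24 h at 37 C; luminescence gave reporter activity, and CellTiter-Fluor fluorescence (405/540 nm) gave viability.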

The nature of experiment [15]: Dual reporter qHTS for antagonist of Pregnane X Receptor (hPXR) against the NCATS DSHEA and TCM libraries: Fluorescence Readout (AID 1920061). Also: 0% is about no effect. In outline:
as §2

Cytochrome P450 2C19 (Homo sapiens), sequence (P33261 whole entry, looked up, canonical isoform): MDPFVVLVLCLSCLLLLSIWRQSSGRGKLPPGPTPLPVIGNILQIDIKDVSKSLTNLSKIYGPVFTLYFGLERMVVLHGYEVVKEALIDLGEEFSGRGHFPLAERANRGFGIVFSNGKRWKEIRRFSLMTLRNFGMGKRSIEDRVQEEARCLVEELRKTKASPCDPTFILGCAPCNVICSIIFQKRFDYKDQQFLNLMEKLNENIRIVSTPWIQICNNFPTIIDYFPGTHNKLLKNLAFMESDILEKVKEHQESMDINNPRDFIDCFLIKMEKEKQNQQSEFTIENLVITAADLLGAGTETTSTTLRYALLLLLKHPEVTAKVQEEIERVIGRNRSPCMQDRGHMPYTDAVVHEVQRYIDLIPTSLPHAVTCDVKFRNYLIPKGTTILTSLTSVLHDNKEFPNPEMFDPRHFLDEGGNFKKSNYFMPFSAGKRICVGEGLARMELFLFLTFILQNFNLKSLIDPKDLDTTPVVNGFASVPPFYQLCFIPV
Cytochrome P450 2D6 (Homo sapiens), sequence (P10635 whole entry, looked up): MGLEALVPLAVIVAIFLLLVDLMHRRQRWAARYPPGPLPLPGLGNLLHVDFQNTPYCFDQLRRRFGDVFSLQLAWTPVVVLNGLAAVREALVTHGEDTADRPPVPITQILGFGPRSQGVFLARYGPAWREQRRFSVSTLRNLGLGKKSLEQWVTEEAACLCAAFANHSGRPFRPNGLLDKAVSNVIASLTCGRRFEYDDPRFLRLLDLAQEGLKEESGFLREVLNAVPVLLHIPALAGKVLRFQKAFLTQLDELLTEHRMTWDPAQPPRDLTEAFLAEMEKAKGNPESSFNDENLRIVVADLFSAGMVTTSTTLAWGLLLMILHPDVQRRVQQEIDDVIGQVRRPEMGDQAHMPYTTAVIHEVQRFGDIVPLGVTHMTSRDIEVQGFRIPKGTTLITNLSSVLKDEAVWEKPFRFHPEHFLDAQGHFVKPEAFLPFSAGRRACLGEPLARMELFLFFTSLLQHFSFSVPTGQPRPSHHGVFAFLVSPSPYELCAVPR
Nuclear receptor subfamily 1 group I member 2 (Homo sapiens), sequence (O75469 whole entry, looked up): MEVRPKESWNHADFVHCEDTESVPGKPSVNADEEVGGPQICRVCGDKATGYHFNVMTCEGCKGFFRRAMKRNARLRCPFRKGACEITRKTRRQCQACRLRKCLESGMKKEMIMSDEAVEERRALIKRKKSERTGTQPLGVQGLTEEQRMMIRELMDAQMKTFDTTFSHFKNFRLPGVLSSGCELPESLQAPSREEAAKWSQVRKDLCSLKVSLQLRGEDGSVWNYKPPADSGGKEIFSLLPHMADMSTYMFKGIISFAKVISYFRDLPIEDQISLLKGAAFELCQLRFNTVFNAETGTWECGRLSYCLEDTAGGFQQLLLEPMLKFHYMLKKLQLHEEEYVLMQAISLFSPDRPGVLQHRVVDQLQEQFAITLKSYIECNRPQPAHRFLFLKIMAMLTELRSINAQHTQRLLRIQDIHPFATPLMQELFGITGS

Consider `CCC(C(N)=O)N1CCCC1=O` (centres undefined), for which the activity, negative = inhibition in experiment [1] (parasite line A) is 2.96%; in experiment [1] (parasite line B), 6.9%. For the same molecule, the Potency result in experiment [2], in experiment [3], in [4], in experiment [5] and in experiment [6] was “inactive” each time.

As for `CC(=O)[C@H]1CC[C@H]2[C@@H]3CC[C@H]4C[C@](C)(O)CC[C@]4(C)[C@H]3CC[C@]12C`, the activity, negative = inhibition in [1] (parasite line A) was 3.34%; in experiment [1] (parasite line B), 12.8%. Besides, the Potency result in experiment [2], in [3], in [4], in [5] and in [6] was “inactive” in each case.

Consider `CC(C)=CCOc1c2occc2cc2ccc(=O)oc12`, for which the Potency in experiment [7] was 1.78 µM (active); in experiment [8] it was 12.6 µM (active); in experiment [10] it was 1.26 µM (active). For the same molecule, the molecule was called inactive in experiment [9], in experiment [11], in experiment [13], in experiment [14] and in experiment [15]. In [12], the max response was 2.08%.

Consider `NCC(O)c1ccc(O)cc1` (centres undefined), for which the activity, negative = inhibition in [1] (parasite line A) is 10.2%; in experiment [1] (parasite line B), 3.73%. In addition, the Potency result in experiment [2], in experiment [3], in [4], in experiment [5] and in experiment [6] was “inactive” in each case.

For `CC[N+](CC)(CC)CC`, the activity, negative = inhibition in [1] (parasite line A) is 15.6%; in [1] (parasite line B), 17.3%. The Potency entry in experiment [2], in [3], in [4], in [5] and in experiment [6] was “inactive” each time.

`NCC(CC(=O)O)c1ccc(Cl)cc1` (centres undefined): the activity, negative = inhibition was 6.71% in experiment [1] (parasite line A) and 18.2% in experiment [1] (parasite line B). Besides, the Potency result in [2], in experiment [3], in [4], in experiment [5] and in experiment [6] was “inactive” throughout.

In the case of `CC(C)=CC1C(C(=O)OCc2cccc(Oc3ccccc3)c2)C1(C)C` (centres undefined), the activity, negative = inhibition is -11.7% in experiment [1] (parasite line A) and -17.5% in [1] (parasite line B). Moreover, the Potency result in [2], in experiment [4], in [5] and in experiment [6] was “inactive” in each case. In [3], the Potency is 12.6 µM (active).

Turning to `O=[N+]([O-])c1cc([As](=O)(O)O)ccc1O`, the Potency was 3.98 µM (active) in experiment [1] (parasite line A); 3.16 µM (active) in [1] (parasite line B); 3.98 µM (active) in [2]; 3.98 µM (active) in experiment [3]; 3.16 µM (active) in [4]; 3.16 µM (active) in experiment [5].

In the case of `O=c1[nH]c2ccccc2n1C1CCN(CCCC(c2ccc(F)cc2)c2ccc(F)cc2)CC1`, in experiment [1] (parasite line B), the activity, negative = inhibition was -29.2%. Also, in experiment [2], the Potency was 15.8 µM (active). Further, the Potency entry in [4] and in experiment [6] was “inactive” each time.

Consider `COc1ccccc1N1CCNCC1`, for which the results for the activity, negative = inhibition in experiment [1] (parasite line A) and in experiment [1] (parasite line B) were -0.986% and 0.847%, respectively. For the same molecule, the Potency entry in experiment [2], in [3], in [4], in [5] and in experiment [6] was “inactive” throughout.

Take `CC(C)(N)Cc1ccc(Cl)cc1`: the activity, negative = inhibition was -1.24% in experiment [1] (parasite line A) and 1.12% in experiment [1] (parasite line B). For the same molecule, the Potency entry in experiment [2] and in experiment [5] was “inactive” throughout.

Turning to `CC1NCCOC1c1ccccc1` (centres undefined), the activity, negative = inhibition in experiment [1] (parasite line A) was 8.85%; in experiment [1] (parasite line B), 5.03%. Besides, the Potency result in [2], in experiment [3], in experiment [4], in experiment [5] and in experiment [6] was “inactive” each time.

The values above are taken from PubChem BioAssay (NCATS).
